Bioassay records from PubChem.
GSTO1 inh – counter-screen for RBBP9 inhibitors: inhibitors of human GSTO1; P78417; recombinant GSTO1, activity-based probe fluorescence polarization; inhibition, % at 5.96 µM; 300,000 tested, 1.1% active; AID 1974;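 active means inhibition above the campaign mean inhibition plus 3 SD, cut at about 35% in these data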
Fam108B counter – counter-screen for RBBP9 inhibitors: inhibitors of mouse Fam108B | recombinant Fam108B, FP-Rh probe fluorescence polarization | inhibition, % at 9.51 µM | 300,000 tested, 0.33% active;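 active means inhibition above the screen mean inhibition plus 3 SD, computed separately per campaign, cut at about 18% in these data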;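 further: inhibitors lower polarization as less probe binds the enzyme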
PME-1 inh – PME-1 (human) inhibition; 320,000 tested, 0.53% active; recombinant PME-1, FP-Rh probe fluorescence polarization; inhibition, % at 5.9 µM; Q9Y570; AID 2130;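 active means inhibition above the campaign mean of all compounds plus 3 SD, cut at about 26% in these data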;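 further: competitive labeling of PME-1 active site by serine hydrolase directed probe; inhibitors block probe labeling so polarization falls and inhibition rises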
Target sequence (Q9Y570 whole entry, looked up): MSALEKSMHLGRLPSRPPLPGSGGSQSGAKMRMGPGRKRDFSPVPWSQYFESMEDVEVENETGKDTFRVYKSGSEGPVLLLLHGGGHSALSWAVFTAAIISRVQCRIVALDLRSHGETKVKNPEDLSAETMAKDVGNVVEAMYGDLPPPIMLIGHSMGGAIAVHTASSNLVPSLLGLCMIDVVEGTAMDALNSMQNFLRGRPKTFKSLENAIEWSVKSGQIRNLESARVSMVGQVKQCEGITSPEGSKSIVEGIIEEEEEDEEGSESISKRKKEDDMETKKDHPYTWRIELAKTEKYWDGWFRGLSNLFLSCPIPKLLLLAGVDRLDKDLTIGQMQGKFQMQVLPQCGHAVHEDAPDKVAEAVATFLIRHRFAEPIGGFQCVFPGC
LYPLA1 inh – LYPLA1 (human) inhibition in PME1 counter-screen. O75608. recombinant LYPLA1, FP-Rh probe fluorescence polarization. inhibition, % at 5.9 µM. 320,000 tested, 0.16% active. AID 2174;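 active means inhibition above the mean of all tested compounds plus 3 SD, set per campaign, cut at about 14% in these data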;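 further: inhibitors block serine hydrolase probe labeling of LYPLA1 so polarization falls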
LYPLA2 counter – blocks human lysophospholipase 2, a PME1 counter-screen. recombinant LYPLA2, FP-Rh probe fluorescence polarization. inhibition, % at 5.9 µM. 320,000 tested, 0.38% active;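 active means inhibition above the screen-wide mean plus 3 SD, limit set per campaign, cut at about 26% in these data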
Target sequence (O95372 whole entry, looked up): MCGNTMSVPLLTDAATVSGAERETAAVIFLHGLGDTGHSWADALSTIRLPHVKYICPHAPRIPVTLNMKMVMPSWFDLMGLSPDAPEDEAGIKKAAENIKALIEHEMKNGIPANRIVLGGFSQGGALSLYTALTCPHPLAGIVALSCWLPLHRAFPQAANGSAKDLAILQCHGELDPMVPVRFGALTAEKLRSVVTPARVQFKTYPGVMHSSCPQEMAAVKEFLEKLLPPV
PAD4 inh – PAD4 (human) enzyme inhibition; recombinant PAD4, RCA probe fluorescence polarization; Q9UM07; inhibition, % at 6.36 µM; 330,000 tested, 0.41% active; AID 485272;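 active means percent inhibition above a cutoff equal to the mean of all tested compounds plus 3 SD, cut at about 15% in these data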
Fam108b confirm – confirmation of mouse Fam108b serine hydrolase inhibitors; recombinant Fam108b, FP-Rh probe fluorescence polarization; 930 tested, 44% active; inhibition, % at 9.51 µM; shares compounds with Fam108B counter;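 active means inhibition above a limit from the primary screen, the mean over all compounds plus 3 SD, cut at about 19% in these data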;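 further: inhibitors free the probe so polarization falls as inhibition rises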
Fam108b inh – inhibits mouse Fam108b in gel-based ABPP | AID 588649 | 260 tested, 44% active | shares compounds with Fam108B counter | inhibition, % at 20 µM | recombinant Fam108b, fluorophosphonate probe; in the data active means inhibition above about 40%
GSTO1 confirm – confirmation of human GSTO1 inhibitors | shares compounds with GSTO1 inh | 2,400 tested, 54% active | inhibition, % at 5.96 µM | recombinant GSTO1, probe fluorescence polarization;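 active means inhibition above the primary screen's cutoff, its mean inhibition plus 3 SD, cut at about 35% in these data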;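 further: loss of polarization as inhibitors block binding of rhodamine sulfonate ester activity probe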
Each line names hits and unclear results; the compound was inactive in the other large screens (follow-up assays come after a bar, where shown). A selection: hits, their analogues and other compounds. The true share with any hit is near 1.8%.

CCOc1ccc(C2Nc3cccc4cccc(c34)N2)cc1OC	GSTO1 inh 45, Fam108B counter 25 | Fam108b confirm inactive | GSTO1 confirm inactive
CCOC(=O)N1CCc2c(sc3c2c(=O)n(-c2ccc(CC)cc2)c(=O)n3CC(=O)NCC2CCCO2)C1 (stereo unspecified)	none
O=C(O)c1ccc([N+](=O)[O-])c2c1C(=O)c1ccccc1C2=O	none
NC(=O)C1=C[C@@H](c2ccc(C(F)(F)F)cc2)C[C@@H](OCc2ccc(CO)cc2)O1	none
Cc1ccc([N+](=O)[O-])c(OCCN2CCC(Cc3ccccc3)CC2)c1	none
CC(=O)Nc1ccc(NC(=O)Cn2cnc(S(=O)(=O)N3CCOCC3)c2)cc1	none
O=C(Nc1cccc(C(F)(F)F)c1)c1ccc2nc(-c3ccco3)c(-c3ccco3)nc2c1	GSTO1 inh 50, Fam108B counter 52, PME-1 inh 30 | Fam108b confirm inactive | GSTO1 confirm inactive
Cc1c(NC(=O)Nc2cc(F)c(F)cc2Cl)c(=O)n(-c2ccccc2)n1C	none
COc1ccc(COC(=O)c2cc(S(=O)(=O)N3CCCCC3)ccc2N2CCOCC2)cc1	none
O=Cc1c(-c2ccccc2)cc2oc3ccccc3cc1-2	none
O=S(=O)(O)c1cccc2c(N=Nc3ccc(O)c4ncccc34)cccc12	GSTO1 inh 65, Fam108B counter 50 | Fam108b confirm 45 | Fam108b inh inactive | GSTO1 confirm 63
COCCn1c(N)c(C(=O)OCc2ccccc2)c2nc3ccccc3nc21	GSTO1 inh 70, Fam108B counter 42 | Fam108b confirm inactive | GSTO1 confirm 58
Cc1ccc(NC(=O)/C(C#N)=C(\N)C(Cl)(Cl)Cl)nc1	GSTO1 inh 47, Fam108B counter 21 | Fam108b confirm 23 | GSTO1 confirm 76
Oc1ccccc1N1CCN(CC(O)COC2CCCc3ccccc32)CC1 (stereo unspecified)	none
Brc1cccc(C2Nc3cccc4cccc(c34)N2)c1	GSTO1 inh 40, Fam108B counter 22 | Fam108b confirm inactive | GSTO1 confirm inactive
Cc1cccc(C)c1NC(=O)CSc1nnc(-c2ccco2)c(-c2ccco2)n1	GSTO1 inh 58, Fam108B counter 26 | Fam108b confirm inactive | GSTO1 confirm 40
O=C(O)c1ccc2c(c1)C(=O)/C(=C\c1ccco1)C2=O	GSTO1 inh 40, Fam108B counter 18 | Fam108b confirm inactive | GSTO1 confirm 50
COC(=O)C(N)Cc1ccc(O)cc1 (stereo unspecified)	none
O=[N+]([O-])c1ccc(O)c(C=NNC(=S)Nc2ccc(Cl)cc2Cl)c1	none (no result: GSTO1 inh, Fam108B counter, PME-1 inh, LYPLA1 inh, LYPLA2 counter, PAD4 inh) | Fam108b inh inactive
CC(C)NC(=O)Nc1ccc2c(c1)C(=O)N([C@H](C)CO)C[C@H](C)[C@@H](CN(C)S(=O)(=O)c1cn(C)cn1)O2	none (no result: GSTO1 inh, Fam108B counter, PME-1 inh, LYPLA1 inh, LYPLA2 counter)
Brc1ccc(C2Nc3cccc4cccc(c34)N2)o1	GSTO1 inh 54, Fam108B counter 26 | Fam108b confirm inactive | GSTO1 confirm inactive
CN1c2ccccc2C(C)(C)C12C=Nc1c(ccc3ccccc13)O2 (stereo unspecified)	GSTO1 inh 90, Fam108B counter 31 | Fam108b confirm inactive | GSTO1 confirm inactive
O=C1NC(=S)N/C1=C/c1cc2c(cc1[N+](=O)[O-])OCO2	GSTO1 inh 83, Fam108B counter 47 | Fam108b confirm inactive | GSTO1 confirm inactive
N#C/C(N=Nc1ccccc1O)=N\Nc1ccccc1O	GSTO1 inh 87, Fam108B counter 39, PME-1 inh 32 | Fam108b confirm 40 | Fam108b inh inactive | GSTO1 confirm 68
CC(C)(C)N1C(=O)Cc2c1nc(N)c1c(N)nc(N3CCCCC3CO)c(C#N)c21 (stereo unspecified)	GSTO1 inh 91, Fam108B counter 40 | Fam108b confirm 90 | GSTO1 confirm 88
O=S(=O)(Nc1cccnc1Cl)c1ccc(F)cc1	none
O=C(CSc1nnc(NC(=O)c2ccc(F)cc2)s1)NC1CCCC1	none
O=C(N/N=C\c1ccc([N+](=O)[O-])o1)C1COc2ccccc2O1 (stereo unspecified)	none
O=S(=O)(c1cc(O)ccc1O)c1cccc2c(S(=O)(=O)c3cc(O)ccc3O)cccc12	GSTO1 inh 64, Fam108B counter 36 | Fam108b confirm 32 | Fam108b inh 55 | GSTO1 confirm inactive
O=C1CCCC2=C1C(c1ccco1)Nc1ccc3ccccc3c12 (stereo unspecified)	GSTO1 inh 38, Fam108B counter 18 | Fam108b confirm inactive | GSTO1 confirm inactive
CCN(CC)c1ccc2c(-c3ccc(S(=O)(=O)O)cc3S(=O)(=O)[O-])c3ccc(=[N+](CC)CC)cc-3oc2c1	GSTO1 inh 198, Fam108B counter 90, PME-1 inh active (no result: PAD4 inh) | Fam108b confirm 166 | GSTO1 confirm active
O=[N+]([O-])c1cc([N+](=O)[O-])c2c(=Nc3ccccc3)n(-c3ccccc3)n(O)c2c1	GSTO1 inh 46, Fam108B counter 19 | Fam108b confirm 27 | GSTO1 confirm 63
COc1ccc(NC(=S)NNc2ccc(S(=O)(=O)Nc3ccccc3C(=O)O)cc2[N+](=O)[O-])cc1	GSTO1 inh 67, Fam108B counter 52, PME-1 inh 50 | Fam108b confirm inactive | GSTO1 confirm 80
Nc1ccc(N)c(C(=O)O)c1	GSTO1 inh 57, Fam108B counter 57 | Fam108b confirm 45 | Fam108b inh inactive | GSTO1 confirm inactive
CCn1nc([N+](=O)[O-])c(C(C#N)c2nc3cc(C(F)(F)F)ccc3s2)c(Cl)c1=O (stereo unspecified)	GSTO1 inh 51, Fam108B counter 43, PME-1 inh 56 | Fam108b confirm 38 | Fam108b inh 65 | GSTO1 confirm 51
Cc1ccccc1C(=O)N1CCC(C(=O)NC2CCCC2)CC1	none
CCOC(=O)N1CCN(c2ncnc3c2[nH]c2ccc(F)cc23)CC1	none
CCOc1ccc(-c2csc(/C(C#N)=C\c3ccc(O)c([N+](=O)[O-])c3)n2)cc1	GSTO1 inh 43, Fam108B counter 25 | Fam108b confirm inactive | GSTO1 confirm 54
Cc1ccc(NC(=O)Cn2c([N+](=O)[O-])cnc2C)cc1	none
CC1CC(=O)c2c(cc3c(-c4c(O)cc(O)c5c(O)c6c(cc45)OC(C)CC6=O)c(O)cc(O)c3c2O)O1 (stereo unspecified)	GSTO1 inh 62, Fam108B counter 54 | Fam108b confirm 66 | Fam108b inh inactive | GSTO1 confirm 73
